Screening data from PubChem.
AHR act = AHR activators, primary screen, cell-based, luminescence, luciferase reporter, human. AHR-responsive luciferase reporter cells. hit rate 2.5% among 320,000. Aryl hydrocarbon receptor (Homo sapiens), P35869. activation, % at 5 µM. AID 2796, 2010; in the data active = activation above about 47%
Target sequence (P35869 whole entry, looked up): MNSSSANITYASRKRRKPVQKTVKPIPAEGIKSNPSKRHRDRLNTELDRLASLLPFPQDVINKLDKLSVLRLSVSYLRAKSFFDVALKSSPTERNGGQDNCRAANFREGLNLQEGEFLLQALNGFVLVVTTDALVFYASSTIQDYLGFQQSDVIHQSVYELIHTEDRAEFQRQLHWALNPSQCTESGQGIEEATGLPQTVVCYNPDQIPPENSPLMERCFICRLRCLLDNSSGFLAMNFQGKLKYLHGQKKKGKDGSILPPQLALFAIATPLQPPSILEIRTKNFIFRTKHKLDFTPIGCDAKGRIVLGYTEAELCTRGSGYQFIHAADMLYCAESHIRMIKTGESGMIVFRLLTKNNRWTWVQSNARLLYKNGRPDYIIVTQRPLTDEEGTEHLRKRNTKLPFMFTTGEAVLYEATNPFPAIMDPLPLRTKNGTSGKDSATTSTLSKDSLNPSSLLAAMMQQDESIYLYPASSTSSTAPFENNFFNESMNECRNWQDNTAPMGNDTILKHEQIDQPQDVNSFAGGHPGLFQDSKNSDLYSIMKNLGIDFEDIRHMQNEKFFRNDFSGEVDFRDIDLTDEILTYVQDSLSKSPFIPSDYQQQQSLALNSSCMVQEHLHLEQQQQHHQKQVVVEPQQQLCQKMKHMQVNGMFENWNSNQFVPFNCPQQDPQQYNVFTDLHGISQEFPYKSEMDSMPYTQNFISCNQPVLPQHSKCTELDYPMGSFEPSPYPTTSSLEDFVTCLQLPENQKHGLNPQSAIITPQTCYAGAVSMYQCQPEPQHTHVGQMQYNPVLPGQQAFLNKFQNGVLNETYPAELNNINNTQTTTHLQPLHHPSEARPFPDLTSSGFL
rCAG RNA binder = binders of r(CAG) RNA repeats, primary screen, biochemical, fluorescence. r(CAG) RNA repeat, TO-PRO-1 dye displacement fluorescence. hit rate 1.3% among 370,000. inhibition, % at 3 µM;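 active = inhibition above the plate cutoff, the mean of all test compounds on that plate plus 3 SD, cut at about 35% in these data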;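 note: higher means more dye released from RNA so lower well fluorescence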
ADAM17 inh = ADAM17 inhibitors, primary screen, biochemical, QFRET | inhibition, % at 6.95 µM | Disintegrin and metalloproteinase domain-containing protein 17 (Homo sapiens), P78536 | hit rate 0.83% among 370,000 | AID 720648, 2013 | recombinant ADAM17, EDANS/DABCYL FRET peptide cleavage;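 active = inhibition above the mean of compounds lying between control limits plus 3 SD, set per campaign, cut at about 8.5% in these data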
proKLK7 act = proKLK7 zymogen activators, primary screen, biochemical, fluorescence intensity | activation, % at 7 µM | purified proKLK7, EDANS-DABCYL substrate fluorescence; 100% is mature enzyme control, 0% vehicle | AID 652039, 2013 | hit rate 0.9% among 370,000;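 active = activation above the mean of all tested compounds plus 3 SD, computed per campaign excluding outliers beyond control limits, cut at about 13% in these data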
NR3A LBD binder = binders of NR3A ligand-binding domain, primary screen, biophysical, differential scanning fluorimetry, uHTS. NR3A LBD differential scanning fluorimetry, Tm shift; 0% = protein alone, 100% = glycine-bound protein. Glutamate receptor ionotropic, NMDA 3A (GRIN3A) ligand-binding domain. hit rate 2.5% among 340,000. Tm shift relative to glycine control, % at 25 µM. AID 1259313, 2017;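 active = melting temperature shift of at least 10% of the positive control shift, at one fixed dose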
ADAM10 inh = human ADAM10 inhibitors, primary screen, biochemical, QFRET, HTS. recombinant ADAM10, EDANS/DABCYL FRET peptide cleavage, 3 h. hit rate 0.62% among 370,000. inhibition, % at 7 µM. AID 720582, 2013;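 active = inhibition above a per-campaign cutoff equal to the mean of compounds falling between control-based bounds plus 3 SD, cut at about 20% in these data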
ADAM10 counter = ADAM10 inhibitors, counter-screen for ADAM17 exosite inhibitor project, biochemical, FRET, human ADAM10 | shares compounds with ADAM17 inh | recombinant ADAM10, EDANS/DABCYL FRET peptide cleavage, 3 h | inhibition, % at 6.95 µM | hit rate 47% among 2,900;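 active = mean inhibition over the triplicate runs exceeds the activity threshold set in the earlier primary screen, cut at about 20% in these data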
ADAM17 confirm = ADAM17 inhibitors, hit retest, confirmation, biochemical, QFRET peptide cleavage | shares compounds with ADAM17 inh | recombinant ADAM17, EDANS/DABCYL QFRET peptide cleavage | inhibition, % at 6.95 µM | hit rate 65% among 2,900 | AID 743257, 2014;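 active = mean inhibition across replicates above the hit cutoff set in the primary screen, cut at about 8.5% in these data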
Numbers stand for hits; n = inactive; x = no result given. Hits are enriched below; roughly 7% of the tested compounds scored in any of these assays.

SMILES	AHR act	rCAG RNA binder	ADAM17 inh	proKLK7 act	NR3A LBD binder	ADAM10 inh	ADAM10 counter	ADAM17 confirm
O=C(Cc1c[nH]c2ccccc12)Nc1ccc(Nc2cccnc2)c(Br)c1	x	n	n	n	x	n	x	x
O=S(=O)(N1CCCCC1)n1nnc2cc3ccccc3cc21	x	n	n	n	x	n	x	x
C=C(C)CN1CCN(S(=O)(=O)c2ccc(C)c(N(C)S(=O)(=O)c3ccc(C)cc3)c2C)CC1	n	n	10	n	n	n	n	11
COc1cccc(CNC(=O)CCS(=O)(=O)c2ccc3c(c2)NC(=O)CS3)c1	n	n	8.7	n	n	n	n	n
CCOc1ccc(C(=O)c2nc3c(n2O)CCCC3)cc1	n	n	9.8	n	n	n	n	9.7
O=C(NCCc1ccccc1)OCc1cn(-c2cccc(Cl)c2)nn1	x	n	n	n	x	n	x	x
O=C(NC1CCCCN(Cc2ccc(Cl)cc2)C1=O)c1cccs1 (centres undefined)	x	n	n	n	x	n	x	x
CCCCNC(=O)c1onc(CS(=O)(=O)c2ccccn2)c1C(=O)NCCCC	n	n	n	n	n	n	x	x
CCOC(=O)CNC(=O)CSc1nnc(-c2ccccc2)n1CC	x	n	n	n	x	n	x	x
CC1CC(NS(=O)(=O)c2cccs2)CC(C)(C)C1 (centres undefined)	n	n	n	n	n	n	x	x
CCOc1ccc(NS(=O)(=O)c2ccc3c(c2)CCN3C(=O)CCC(=O)O)cc1	n	n	9.8	n	n	n	n	n
CCn1nc(C)c(/C=N/NC(=S)Nc2ccc(Cl)cc2Cl)c1C	52.8	n	8.7	n	n	n	n	n
O=S1(=O)c2ccc(N3CCSCC3)cc2Oc2ccccc2CN1Cc1cn(Cc2ccc(Cl)cc2)nn1	x	n	n	n	x	n	x	x
CC1CCN(Cc2c(C(=O)N/N=C/c3ccc(C(F)(F)F)cc3)nnn2-c2nonc2N)CC1	n	n	n	n	n	n	x	x
COc1ccc(C2=NN(C(N)=S)C(c3ccco3)C2)cc1 (centres undefined)	n	n	n	n	n	n	x	x
O=S(=O)(c1ccc(F)c(F)c1)N1CCN(S(=O)(=O)c2cccs2)CC1	n	n	n	n	n	n	x	x
CC(C)(C)OC(=O)N(Cc1ccccc1)Cc1ccccc1OCc1cccc(NC(=O)C2CC2)c1	x	n	9.5	n	n	n	20	18
CCOC(=O)[C@@H]1CSCCS(=O)(=O)N1C(=O)[C@H](CC(C)C)NC(=O)OC(C)(C)C	x	n	n	n	x	n	x	x
Cc1ccccc1NC(=O)NC1CCCCCCC1	n	n	n	n	n	n	x	x
COCCN(CCOC)c1nc(-c2ccc(C)cc2)nc2ccccc12	n	n	n	n	n	n	x	x
CC(=O)c1cccc(NC(=S)NC2CCCCCCC2)c1	x	n	n	n	n	n	x	x
CCC(=O)Nc1ccc(S(=O)(=O)NCCc2ccccc2)cc1	n	n	n	n	n	n	x	x
COc1ccc(NC(C)C(=O)N/N=C/c2ccccc2OCc2ccc(Br)cc2)cc1 (centres undefined)	n	n	14	n	n	n	n	20
Cc1cc(C)n(C(=O)CNc2ccccc2Cl)n1	n	n	n	n	n	n	x	x
CCc1nc(SCc2ccc(OCC(C)C)cc2)n[nH]1	n	n	10	n	n	20	n	n
SMILES	AHR act	rCAG RNA binder	ADAM17 inh	proKLK7 act	NR3A LBD binder	ADAM10 inh	ADAM10 counter	ADAM17 confirm
CCOc1ccc(-c2c(C(=O)N/N=C/C3CC=CCC3)nnn2-c2nonc2N)cc1 (centres undefined)	n	n	9.6	n	n	n	n	n
NC(=O)[C@H]1CC2(CC(c3cccc(NC(=O)COc4ccc(Cl)cc4)c3)=NO2)CN1C(=O)CC(c1ccccc1)c1ccccc1 (some centres undefined)	n	n	18	n	n	35	37	21
CC(C)(C)NS(=O)(=O)c1ccc(CCC(=O)NCc2ccc3c(c2)OCO3)cc1	n	n	9.0	n	n	n	n	n
CCOCCn1c(COc2ccccc2)nc2ccccc21	n	n	9.4	n	n	n	n	n
CCC(c1nnnn1Cc1ccco1)N(CCc1ccccc1)Cc1cc2cc(C)ccc2[nH]c1=O (centres undefined)	n	n	n	n	n	n	x	x
CCn1c2c(c3cc(Br)ccc31)CCC/C2=N\O	n	n	9.5	n	n	n	n	n
COc1cccc(C(=O)OCn2nnc3ccccc3c2=O)c1OC	n	n	8.9	n	n	n	n	n
O=C(Nc1ccc(S(=O)(=O)N2CCCCC2)cc1)c1ccccc1Cl	n	n	n	n	n	n	x	x
COc1cc(/C=C/C(=O)OCC(=O)NCc2ccco2)ccc1O	n	n	n	n	n	n	x	x
O=C(N/N=C/c1ccc[nH]1)c1cc(-c2ccc(Cl)cc2)nc2ccccc12	48.5	n	9.6	n	n	n	21.6	15.3
COC(=O)[C@]12CCCCC=C1N(Cc1ccc(OC)cc1)C(=O)[C@@H]2CC(=O)NCC12CC3CC(CC(C3)C1)C2	x	n	n	n	x	n	x	x
O=S(=O)(NCCc1csc(-c2ccc(C(F)(F)F)cc2)n1)c1ccc2c(c1)OCCO2	n	n	9.3	n	n	n	n	10
